Paper PMC7156710, “The Sox2 transcription factor binds RNA”

Assays:
Assay in all cases: fluorescence anisotropy; 10 mM Tris-HEPES pH 7.5, 8% Ficoll, 0.05% NP-40, 135 mM KCl, 15 mM NaCl, 1 mM DTT, 0.1 mg/mL BSA; 2 nM DNA or 3 nM RNA; low values mean tight binding
Details in all cases: protein: recombinant; tags: N-terminal His6 and thrombin site, not removed; label: FAM; only (+) strand given; dsDNA, one strand shown
[1] = biological target: Sox2-HMG (His6 retained) E78A (Homo sapiens, UniProt P48431 38-121, E78A)
Procedure, shortened: (§1)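 Polarization on a CLARIOstar was recorded for His6-tagged, Ni-NTA-purified Sox2-HMG domains bearing alanine substitutions introduced by site-directed mutagenesis, titrated for no less than 1 h in Tris-HEPES pH 7.5 binding buffer against 2 nM fluorescein-labeled DNA or 3 nM fluorescein-labeled RNA. Triplicate titrations were each read three times. Dissociation constants were derived in Kaleidagraph and expressed as a ratio of mutant to wild type.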

[2] = biological target: Sox2-HMG (His6 retained) S72A (Homo sapiens, UniProt P48431 38-121, S72A)
Sequence of Sox2-HMG (His6 retained) S72A (P48431 other isoform, or with tags, fused parts or gaps S72A | S72A S72A): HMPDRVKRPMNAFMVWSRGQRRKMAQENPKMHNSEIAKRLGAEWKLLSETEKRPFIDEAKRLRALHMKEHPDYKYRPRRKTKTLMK
Procedure, shortened: as §1

[3] = biological target: Sox2-HMG (His6 retained) E104A (Homo sapiens, UniProt P48431 38-121, E104A)
Sequence of Sox2-HMG (His6 retained) E104A (P48431 other isoform, or with tags, fused parts or gaps E104A | E104A E104A): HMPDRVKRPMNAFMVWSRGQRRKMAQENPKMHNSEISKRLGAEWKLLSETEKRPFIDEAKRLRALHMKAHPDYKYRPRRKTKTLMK
Procedure, shortened: as §1

[4] = biological target: Sox2-HMG (His6 retained) K58A (Homo sapiens, UniProt P48431 38-121, K58A)
Sequence of Sox2-HMG (His6 retained) K58A (P48431 other isoform, or with tags, fused parts or gaps K58A | K58A K58A): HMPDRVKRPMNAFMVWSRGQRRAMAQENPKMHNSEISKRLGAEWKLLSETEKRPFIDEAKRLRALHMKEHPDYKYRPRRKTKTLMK
Procedure, shortened: as §1

[5] = biological target: Sox2-HMG (His6 retained) H67A (Homo sapiens, UniProt P48431 38-121, H67A)
Sequence of Sox2-HMG (His6 retained) H67A (P48431 other isoform, or with tags, fused parts or gaps H67A | H67A H67A): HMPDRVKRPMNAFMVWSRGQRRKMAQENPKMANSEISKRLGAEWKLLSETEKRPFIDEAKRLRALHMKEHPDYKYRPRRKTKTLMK
Procedure, shortened: as §1

[6] = biological target: Sox2-HMG (His6 retained) K42A (Homo sapiens, UniProt P48431 38-121, K42A)
Sequence of Sox2-HMG (His6 retained) K42A (P48431 other isoform, or with tags, fused parts or gaps K42A | K42A K42A): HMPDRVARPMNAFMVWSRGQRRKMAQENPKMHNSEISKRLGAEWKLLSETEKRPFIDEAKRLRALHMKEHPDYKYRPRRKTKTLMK
Procedure, shortened: as §1

[7] = biological target: Sox2-HMG (His6 retained) M45A (Homo sapiens, UniProt P48431 38-121, M45A)
Sequence of Sox2-HMG (His6 retained) M45A (P48431 other isoform, or with tags, fused parts or gaps M45A | M45A M45A): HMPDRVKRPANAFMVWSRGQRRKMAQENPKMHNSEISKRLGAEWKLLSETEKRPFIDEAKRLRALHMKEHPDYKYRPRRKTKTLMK
Procedure, shortened: as §1

[8] = biological target: Sox2-HMG (His6 retained) N63A (Homo sapiens, UniProt P48431 38-121, N63A)
Sequence of Sox2-HMG (His6 retained) N63A (P48431 other isoform, or with tags, fused parts or gaps N63A | N63A N63A): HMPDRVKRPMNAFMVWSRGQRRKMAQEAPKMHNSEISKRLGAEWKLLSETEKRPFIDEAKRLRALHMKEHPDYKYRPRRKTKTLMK
Procedure, shortened: as §1

[9] = biological target: Sox2-HMG (His6 retained) K115A (Homo sapiens, UniProt P48431 38-121, K115A)
Procedure, shortened: as §1

[10] = biological target: Sox2-HMG (His6 retained) E70A (Homo sapiens, UniProt P48431 38-121, E70A)
Sequence of Sox2-HMG (His6 retained) E70A (P48431 other isoform, or with tags, fused parts or gaps E70A | E70A E70A): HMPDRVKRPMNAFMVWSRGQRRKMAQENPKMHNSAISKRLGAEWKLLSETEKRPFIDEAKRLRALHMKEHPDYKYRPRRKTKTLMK
Procedure, shortened: as §1

[11] = biological target: Sox2-HMG (His6 retained) K87A (Homo sapiens, UniProt P48431 38-121, K87A)
Sequence of Sox2-HMG (His6 retained) K87A (P48431 other isoform, or with tags, fused parts or gaps K87A | K87A K87A): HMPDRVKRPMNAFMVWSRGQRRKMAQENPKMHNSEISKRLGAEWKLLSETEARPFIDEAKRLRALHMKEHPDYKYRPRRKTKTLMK
Procedure, shortened: as §1

[12] = biological target: Sox2-HMG (His6 retained) W79A (Homo sapiens, UniProt P48431 38-121, W79A)
Sequence of Sox2-HMG (His6 retained) W79A (P48431 other isoform, or with tags, fused parts or gaps W79A | W79A W79A): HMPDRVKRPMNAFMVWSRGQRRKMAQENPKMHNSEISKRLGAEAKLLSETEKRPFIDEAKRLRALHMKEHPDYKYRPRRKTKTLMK
Procedure, shortened: as §1

[13] = biological target: Sox2-HMG (His6 retained) E62A (Homo sapiens, UniProt P48431 38-121, E62A)
Sequence of Sox2-HMG (His6 retained) E62A (P48431 other isoform, or with tags, fused parts or gaps E62A | E62A E62A): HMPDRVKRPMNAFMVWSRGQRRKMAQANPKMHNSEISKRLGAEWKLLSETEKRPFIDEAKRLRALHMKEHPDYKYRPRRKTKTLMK
Procedure, shortened: as §1

[14] = biological target: Sox2-HMG (His6 retained) R114A (Homo sapiens, UniProt P48431 38-121, R114A)
Sequence of Sox2-HMG (His6 retained) R114A (P48431 other isoform, or with tags, fused parts or gaps R114A | R114A R114A): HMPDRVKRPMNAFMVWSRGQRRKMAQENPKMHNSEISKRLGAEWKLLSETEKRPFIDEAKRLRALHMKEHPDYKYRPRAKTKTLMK
Procedure, shortened: as §1

[15] = biological target: Sox2-HMG (His6 retained) S69A (Homo sapiens, UniProt P48431 38-121, S69A)
Sequence of Sox2-HMG (His6 retained) S69A (P48431 other isoform, or with tags, fused parts or gaps S69A | S69A S69A): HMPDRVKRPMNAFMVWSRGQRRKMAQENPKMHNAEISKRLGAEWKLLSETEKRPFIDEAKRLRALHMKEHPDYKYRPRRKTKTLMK
Procedure, shortened: as §1

[16] = biological target: Sox2-HMG (His6 retained) R96A (Homo sapiens, UniProt P48431 38-121, R96A)
Sequence of Sox2-HMG (His6 retained) R96A (P48431 other isoform, or with tags, fused parts or gaps R96A | R96A R96A): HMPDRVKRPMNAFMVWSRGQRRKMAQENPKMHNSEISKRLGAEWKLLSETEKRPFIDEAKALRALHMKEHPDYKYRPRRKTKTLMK
Procedure, shortened: as §1

[17] = biological target: Sox2-HMG (His6 retained) R40A (Homo sapiens, UniProt P48431 38-121, R40A)
Sequence of Sox2-HMG (His6 retained) R40A (P48431 other isoform, or with tags, fused parts or gaps R40A | R40A R40A): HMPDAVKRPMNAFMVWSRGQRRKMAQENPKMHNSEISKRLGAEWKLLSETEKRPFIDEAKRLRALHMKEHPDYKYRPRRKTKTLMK
Procedure, shortened: as §1

[18] = biological target: Sox2-HMG (His6 retained) W51A (Homo sapiens, UniProt P48431 38-121, W51A)
Sequence of Sox2-HMG (His6 retained) W51A (P48431 other isoform, or with tags, fused parts or gaps W51A | W51A W51A): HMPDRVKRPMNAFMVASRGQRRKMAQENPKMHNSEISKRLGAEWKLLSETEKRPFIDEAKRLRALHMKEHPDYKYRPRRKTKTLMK
Procedure, shortened: as §1

[19] = biological target: Sox2-HMG (His6 retained) S83A (Homo sapiens, UniProt P48431 38-121, S83A)
Sequence of Sox2-HMG (His6 retained) S83A (P48431 other isoform, or with tags, fused parts or gaps S83A | S83A S83A): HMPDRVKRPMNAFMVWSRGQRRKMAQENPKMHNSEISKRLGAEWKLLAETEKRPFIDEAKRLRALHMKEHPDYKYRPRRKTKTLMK
Procedure, shortened: as §1

[20] = biological target: Sox2-HMG (His6 retained) R111A (Homo sapiens, UniProt P48431 38-121, R111A)
Sequence of Sox2-HMG (His6 retained) R111A (P48431 other isoform, or with tags, fused parts or gaps R111A | R111A R111A): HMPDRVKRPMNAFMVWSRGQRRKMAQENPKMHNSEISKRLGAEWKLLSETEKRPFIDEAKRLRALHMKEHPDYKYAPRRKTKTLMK
Procedure, shortened: as §1

[21] = biological target: Sox2-HMG (His6 retained) E84A (Homo sapiens, UniProt P48431 38-121, E84A)
Sequence of Sox2-HMG (His6 retained) E84A (P48431 other isoform, or with tags, fused parts or gaps E84A | E84A E84A): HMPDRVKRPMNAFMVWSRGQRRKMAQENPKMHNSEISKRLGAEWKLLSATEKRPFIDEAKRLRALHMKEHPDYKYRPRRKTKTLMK
Procedure, shortened: as §1

[22] = biological target: Sox2-HMG (His6 retained) K95A (Homo sapiens, UniProt P48431 38-121, K95A)
Sequence of Sox2-HMG (His6 retained) K95A (P48431 other isoform, or with tags, fused parts or gaps K95A | K95A K95A): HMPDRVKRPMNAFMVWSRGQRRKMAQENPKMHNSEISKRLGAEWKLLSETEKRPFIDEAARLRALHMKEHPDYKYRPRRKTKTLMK
Procedure, shortened: as §1

[23] = biological target: Sox2-HMG (His6 retained) F48A (Homo sapiens, UniProt P48431 38-121, F48A)
Sequence of Sox2-HMG (His6 retained) F48A (P48431 other isoform, or with tags, fused parts or gaps F48A | F48A F48A): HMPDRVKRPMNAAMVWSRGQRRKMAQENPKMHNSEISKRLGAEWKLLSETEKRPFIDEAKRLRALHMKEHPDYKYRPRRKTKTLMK
Procedure, shortened: as §1

[24] = biological target: Sox2-HMG (His6 retained) R74A (Homo sapiens, UniProt P48431 38-121, R74A)
Sequence of Sox2-HMG (His6 retained) R74A (P48431 other isoform, or with tags, fused parts or gaps R74A | R74A R74A): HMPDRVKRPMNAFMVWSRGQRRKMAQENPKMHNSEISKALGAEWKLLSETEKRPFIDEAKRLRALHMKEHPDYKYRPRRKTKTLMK
Procedure, shortened: as §1

[25] = biological target: Sox2-HMG (His6 retained) Q61A (Homo sapiens, UniProt P48431 38-121, Q61A)
Sequence of Sox2-HMG (His6 retained) Q61A (P48431 other isoform, or with tags, fused parts or gaps Q61A | Q61A Q61A): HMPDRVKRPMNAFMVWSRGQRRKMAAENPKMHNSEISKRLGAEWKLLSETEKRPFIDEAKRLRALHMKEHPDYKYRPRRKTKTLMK
Procedure, shortened: as §1

[26] = biological target: Sox2-HMG (His6 retained) R88A (Homo sapiens, UniProt P48431 38-121, R88A)
Sequence of Sox2-HMG (His6 retained) R88A (P48431 other isoform, or with tags, fused parts or gaps R88A | R88A R88A): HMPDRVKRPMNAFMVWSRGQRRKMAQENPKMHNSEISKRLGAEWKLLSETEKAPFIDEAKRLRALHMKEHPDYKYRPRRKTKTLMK
Procedure, shortened: as §1

[27] = biological target: Sox2-HMG (His6 retained) K73A (Homo sapiens, UniProt P48431 38-121, K73A)
Sequence of Sox2-HMG (His6 retained) K73A (P48431 other isoform, or with tags, fused parts or gaps K73A | K73A K73A): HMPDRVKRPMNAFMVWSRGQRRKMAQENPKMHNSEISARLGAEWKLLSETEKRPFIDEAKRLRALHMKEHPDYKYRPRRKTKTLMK
Procedure, shortened: as §1

[28] = biological target: Sox2-HMG (His6 retained) E86A (Homo sapiens, UniProt P48431 38-121, E86A)
Sequence of Sox2-HMG (His6 retained) E86A (P48431 other isoform, or with tags, fused parts or gaps E86A | E86A E86A): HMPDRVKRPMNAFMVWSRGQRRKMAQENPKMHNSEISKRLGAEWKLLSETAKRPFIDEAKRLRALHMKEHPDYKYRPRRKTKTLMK
Procedure, shortened: as §1

[29] = biological target: Sox2-HMG (His6 retained) R53A (Homo sapiens, UniProt P48431 38-121, R53A)
Sequence of Sox2-HMG (His6 retained) R53A (P48431 other isoform, or with tags, fused parts or gaps R53A | R53A R53A): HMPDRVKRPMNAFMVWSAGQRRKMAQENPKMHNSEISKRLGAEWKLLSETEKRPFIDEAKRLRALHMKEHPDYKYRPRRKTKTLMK
Procedure, shortened: as §1

[30] = biological target: Sox2-HMG (His6 retained) R113A (Homo sapiens, UniProt P48431 38-121, R113A)
Sequence of Sox2-HMG (His6 retained) R113A (P48431 other isoform, or with tags, fused parts or gaps R113A | R113A R113A): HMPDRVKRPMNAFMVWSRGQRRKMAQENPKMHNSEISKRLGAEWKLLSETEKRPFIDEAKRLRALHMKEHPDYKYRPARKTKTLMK
Procedure, shortened: as §1

[31] = biological target: Sox2-HMG (His6 retained) T85A (Homo sapiens, UniProt P48431 38-121, T85A)
Sequence of Sox2-HMG (His6 retained) T85A (P48431 other isoform, or with tags, fused parts or gaps T85A | T85A T85A): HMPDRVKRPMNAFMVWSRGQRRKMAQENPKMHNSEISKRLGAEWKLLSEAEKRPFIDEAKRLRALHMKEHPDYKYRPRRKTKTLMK
Procedure, shortened: as §1

[32] = biological target: Sox2-HMG (His6 retained) M49A (Homo sapiens, UniProt P48431 38-121, M49A)
Sequence of Sox2-HMG (His6 retained) M49A (P48431 other isoform, or with tags, fused parts or gaps M49A | M49A M49A): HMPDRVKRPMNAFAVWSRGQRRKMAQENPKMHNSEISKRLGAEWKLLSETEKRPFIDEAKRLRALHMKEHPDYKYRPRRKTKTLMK
Procedure, shortened: as §1

[33] = biological target: Sox2-HMG (His6 retained) R56A (Homo sapiens, UniProt P48431 38-121, R56A)
Sequence of Sox2-HMG (His6 retained) R56A (P48431 other isoform, or with tags, fused parts or gaps R56A | R56A R56A): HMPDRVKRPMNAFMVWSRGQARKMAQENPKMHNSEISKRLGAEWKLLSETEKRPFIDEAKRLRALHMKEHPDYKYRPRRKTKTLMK
Procedure, shortened: as §1

[34] = biological target: Sox2-HMG (His6 retained) K80A (Homo sapiens, UniProt P48431 38-121, K80A)
Sequence of Sox2-HMG (His6 retained) K80A (P48431 other isoform, or with tags, fused parts or gaps K80A | K80A K80A): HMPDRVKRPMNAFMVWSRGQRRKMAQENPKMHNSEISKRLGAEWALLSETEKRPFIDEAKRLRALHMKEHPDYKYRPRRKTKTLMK
Procedure, shortened: as §1

[35] = biological target: Sox2-HMG (His6 retained) Y110A (Homo sapiens, UniProt P48431 38-121, Y110A)
Sequence of Sox2-HMG (His6 retained) Y110A (P48431 other isoform, or with tags, fused parts or gaps Y110A | Y110A Y110A): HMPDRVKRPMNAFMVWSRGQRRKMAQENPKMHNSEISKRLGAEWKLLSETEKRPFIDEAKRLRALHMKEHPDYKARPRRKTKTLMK
Procedure, shortened: as §1

[36] = biological target: Sox2-HMG (His6 retained) K103A (Homo sapiens, UniProt P48431 38-121, K103A)
Sequence of Sox2-HMG (His6 retained) K103A (P48431 other isoform, or with tags, fused parts or gaps K103A | K103A K103A): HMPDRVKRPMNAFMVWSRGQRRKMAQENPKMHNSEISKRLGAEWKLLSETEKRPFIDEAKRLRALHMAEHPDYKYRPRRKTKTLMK
Procedure, shortened: as §1

[37] = biological target: Sox2-HMG (His6 retained) K109A (Homo sapiens, UniProt P48431 38-121, K109A)
Sequence of Sox2-HMG (His6 retained) K109A (P48431 other isoform, or with tags, fused parts or gaps K109A | K109A K109A): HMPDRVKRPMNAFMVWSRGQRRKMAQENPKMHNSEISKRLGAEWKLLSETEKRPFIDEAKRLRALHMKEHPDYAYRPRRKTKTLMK
Procedure, shortened: as §1

[38] = biological target: Sox2-HMG (His6 retained) R43A (Homo sapiens, UniProt P48431 38-121, R43A)
Sequence of Sox2-HMG (His6 retained) R43A (P48431 other isoform, or with tags, fused parts or gaps R43A | R43A R43A): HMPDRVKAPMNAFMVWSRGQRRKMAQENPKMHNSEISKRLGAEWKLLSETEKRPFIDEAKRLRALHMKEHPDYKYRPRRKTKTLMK
Procedure, shortened: as §1

[39] = biological target: Sox2-HMG (His6 retained) R57A (Homo sapiens, UniProt P48431 38-121, R57A)
Sequence of Sox2-HMG (His6 retained) R57A (P48431 other isoform, or with tags, fused parts or gaps R57A | R57A R57A): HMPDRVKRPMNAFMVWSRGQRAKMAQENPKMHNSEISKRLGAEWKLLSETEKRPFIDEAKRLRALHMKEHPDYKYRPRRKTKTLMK
Procedure, shortened: as §1

[40] = biological target: Sox2-HMG (His6 retained) R98A (Homo sapiens, UniProt P48431 38-121, R98A)
Sequence of Sox2-HMG (His6 retained) R98A (P48431 other isoform, or with tags, fused parts or gaps R98A | R98A R98A): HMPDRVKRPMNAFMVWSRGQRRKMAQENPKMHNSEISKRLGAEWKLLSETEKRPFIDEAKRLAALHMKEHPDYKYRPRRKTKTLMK
Procedure, shortened: as §1

[41] = biological target: Sox2-HMG (His6 retained) N68A (Homo sapiens, UniProt P48431 38-121, N68A)
Sequence of Sox2-HMG (His6 retained) N68A (P48431 other isoform, or with tags, fused parts or gaps N68A | N68A N68A): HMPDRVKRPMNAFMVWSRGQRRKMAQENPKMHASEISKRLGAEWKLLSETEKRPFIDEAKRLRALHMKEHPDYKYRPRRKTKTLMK
Procedure, shortened: as §1

[42] = biological target: Sox2-HMG (His6 retained) P112A (Homo sapiens, UniProt P48431 38-121, P112A)
Sequence of Sox2-HMG (His6 retained) P112A (P48431 other isoform, or with tags, fused parts or gaps P112A | P112A P112A): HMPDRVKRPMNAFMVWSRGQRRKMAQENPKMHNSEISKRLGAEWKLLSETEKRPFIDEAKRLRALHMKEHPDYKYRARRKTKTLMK
Procedure, shortened: as §1

[43] = biological target: Sox2-HMG (His6 retained) N46A (Homo sapiens, UniProt P48431 38-121, N46A)
Sequence of Sox2-HMG (His6 retained) N46A (P48431 other isoform, or with tags, fused parts or gaps N46A | N46A N46A): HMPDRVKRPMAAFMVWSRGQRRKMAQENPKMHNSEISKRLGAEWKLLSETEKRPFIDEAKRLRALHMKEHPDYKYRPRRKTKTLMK
Procedure, shortened: as §1

[44] = biological target: Sox2-HMG (His6 retained) K65A (Homo sapiens, UniProt P48431 38-121, K65A)
Sequence of Sox2-HMG (His6 retained) K65A (P48431 other isoform, or with tags, fused parts or gaps K65A | K65A K65A): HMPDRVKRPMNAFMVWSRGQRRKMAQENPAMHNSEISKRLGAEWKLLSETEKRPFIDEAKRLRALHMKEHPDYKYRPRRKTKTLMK
Procedure, shortened: as §1

[45] = biological target: Sox2-HMG (His6 retained) H101A (Homo sapiens, UniProt P48431 38-121, H101A)
Sequence of Sox2-HMG (His6 retained) H101A (P48431 other isoform, or with tags, fused parts or gaps H101A | H101A H101A): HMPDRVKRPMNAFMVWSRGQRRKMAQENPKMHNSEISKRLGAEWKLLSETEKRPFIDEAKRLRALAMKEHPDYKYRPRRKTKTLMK
Procedure, shortened: as §1

[46] = biological target: Sox2-HMG (His6 retained) P64A (Homo sapiens, UniProt P48431 38-121, P64A)
Sequence of Sox2-HMG (His6 retained) P64A (P48431 other isoform, or with tags, fused parts or gaps P64A | P64A P64A): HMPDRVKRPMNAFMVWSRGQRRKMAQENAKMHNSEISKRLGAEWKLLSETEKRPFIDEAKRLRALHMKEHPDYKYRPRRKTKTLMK
Procedure, shortened: as §1

[47] = biological target: Sox2-HMG (His6 retained) M66A (Homo sapiens, UniProt P48431 38-121, M66A)
Sequence of Sox2-HMG (His6 retained) M66A (P48431 other isoform, or with tags, fused parts or gaps M66A | M66A M66A): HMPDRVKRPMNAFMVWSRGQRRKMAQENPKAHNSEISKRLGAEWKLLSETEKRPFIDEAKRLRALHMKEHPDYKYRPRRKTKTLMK
Procedure, shortened: as §1

[48] = biological target: Sox2-HMG (His6 retained) H105A (Homo sapiens, UniProt P48431 38-121, H105A)
Sequence of Sox2-HMG (His6 retained) H105A (P48431 other isoform, or with tags, fused parts or gaps H105A | H105A H105A): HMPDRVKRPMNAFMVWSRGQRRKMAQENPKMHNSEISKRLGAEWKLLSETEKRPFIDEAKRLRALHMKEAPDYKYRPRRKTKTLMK
Procedure, shortened: as §1

Question: Which binding signal [1] does the source give for CGCGCCTTTGTTCCCGGGT here?
Answer: 2.2 ± 1 Kd(mutant)/Kd(WT)

Question: And the binding signal [2]?
Answer: 1.4 ± 0.4 Kd(mutant)/Kd(WT)

Question: And the binding signal [3]?
Answer: 1.1 ± 0.3 Kd(mutant)/Kd(WT)

Question: And the binding signal [4]?
Answer: 1.1 ± 0.5 Kd(mutant)/Kd(WT)

Question: What about the binding signal [5] of the same sequence?
Answer: 2.4 ± 0.7 Kd(mutant)/Kd(WT)

Question: What about the binding signal [6] of the same sequence?
Answer: 2.8 ± 1.8 Kd(mutant)/Kd(WT)

Question: And the binding signal [7]?
Answer: 1.4 ± 0.7 Kd(mutant)/Kd(WT)

Question: And the binding signal [8]?
Answer: 2.9 ± 1.4 Kd(mutant)/Kd(WT)

Question: And the binding signal [9]?
Answer: 5.8 ± 1 Kd(mutant)/Kd(WT)

Question: And the binding signal [10]?
Answer: 0.7 ± 0.4 Kd(mutant)/Kd(WT)

Question: And the binding signal [11]?
Answer: 9.3 ± 1.4 Kd(mutant)/Kd(WT)

Question: And the binding signal [12]?
Answer: 490 ± 20 Kd(mutant)/Kd(WT)

Question: And the binding signal [13]?
Answer: 0.6 ± 0.3 Kd(mutant)/Kd(WT)

Question: And the binding signal [14]?
Answer: 6.1 ± 2.2 Kd(mutant)/Kd(WT)

Question: What about the binding signal [15] of the same sequence?
Answer: 1.1 ± 0.5 Kd(mutant)/Kd(WT)

Question: What about the binding signal [16] of the same sequence?
Answer: 1.6 ± 1.1 Kd(mutant)/Kd(WT)

Question: What about the binding signal [17] of the same sequence?
Answer: 2 ± 1.9 Kd(mutant)/Kd(WT)

Question: And the binding signal [18]?
Answer: 17 ± 2.8 Kd(mutant)/Kd(WT)

Question: And the binding signal [19]?
Answer: 0.9 ± 0.2 Kd(mutant)/Kd(WT)

Question: And the binding signal [20]?
Answer: 3 ± 0.8 Kd(mutant)/Kd(WT)

Question: What about the binding signal [21] of the same sequence?
Answer: 1.6 ± 0.3 Kd(mutant)/Kd(WT)

Question: And the binding signal [22]?
Answer: 1.1 ± 1.1 Kd(mutant)/Kd(WT)

Question: What about the binding signal [23] of the same sequence?
Answer: 420 ± 120 Kd(mutant)/Kd(WT)

Question: And the binding signal [24]?
Answer: 0.7 ± 0.4 Kd(mutant)/Kd(WT)

Question: What about the binding signal [25] of the same sequence?
Answer: 0.6 ± 0.2 Kd(mutant)/Kd(WT)

Question: And the binding signal [26]?
Answer: 1.3 ± 0.7 Kd(mutant)/Kd(WT)

Question: And the binding signal [27]?
Answer: 3 ± 0.6 Kd(mutant)/Kd(WT)

Question: And the binding signal [28]?
Answer: 0.8 ± 0.1 Kd(mutant)/Kd(WT)

Question: And the binding signal [29]?
Answer: 0.7 ± 0.2 Kd(mutant)/Kd(WT)

Question: And the binding signal [30]?
Answer: 0.6 ± 0.5 Kd(mutant)/Kd(WT)

Question: And the binding signal [31]?
Answer: 2.8 ± 0.3 Kd(mutant)/Kd(WT)

Question: What about the binding signal [32] of the same sequence?
Answer: 30 ± 5.4 Kd(mutant)/Kd(WT)

Question: And the binding signal [33]?
Answer: 190 ± 70 Kd(mutant)/Kd(WT)

Question: What about the binding signal [34] of the same sequence?
Answer: 2.8 ± 0.9 Kd(mutant)/Kd(WT)

Question: And the binding signal [35]?
Answer: 7.5 ± 3.5 Kd(mutant)/Kd(WT)

Question: And the binding signal [36]?
Answer: 1.4 ± 1.3 Kd(mutant)/Kd(WT)

Question: And the binding signal [37]?
Answer: 3.2 ± 0.8 Kd(mutant)/Kd(WT)

Question: What about the binding signal [38] of the same sequence?
Answer: 8.5 ± 2.2 Kd(mutant)/Kd(WT)

Question: And the binding signal [39]?
Answer: 0.8 ± 0.3 Kd(mutant)/Kd(WT)

Question: And the binding signal [40]?
Answer: 0.8 ± 0.5 Kd(mutant)/Kd(WT)

Question: What about the binding signal [41] of the same sequence?
Answer: 1.1 ± 0.5 Kd(mutant)/Kd(WT)

Question: What about the binding signal [42] of the same sequence?
Answer: 2.7 ± 1.2 Kd(mutant)/Kd(WT)

Question: And the binding signal [43]?
Answer: 15 ± 8.4 Kd(mutant)/Kd(WT)

Question: What about the binding signal [44] of the same sequence?
Answer: 8.5 ± 1 Kd(mutant)/Kd(WT)

Question: What about the binding signal [45] of the same sequence?
Answer: 1.9 ± 0.2 Kd(mutant)/Kd(WT)

Question: And the binding signal [46]?
Answer: 2.6 ± 0.1 Kd(mutant)/Kd(WT)

Question: What about the binding signal [47] of the same sequence?
Answer: 1.8 ± 0.9 Kd(mutant)/Kd(WT)

Question: What about the binding signal [48] of the same sequence?
Answer: 1.7 ± 1.9 Kd(mutant)/Kd(WT)
